Bioassay records deposited in PubChem BioAssay by several laboratories.
m5-HT2A agonist = mouse Htr2a agonists via beta-arrestin recruitment, primary screen, cell-based, luminescence; 5-hydroxytryptamine receptor 2A (Mus musculus), P35363; CHO-K1 mHTR2A beta-arrestin complementation; percent of 30 µM serotonin response; activation, % at 7.6 µM; 360,000 tested, 0.66% active; AID 624169, 2012;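 active = activation above a run cutoff, the mean activation of all tested compounds plus 3 SD, cut at about 14% in these data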;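 also: 0% = plate median of compound wells and 100% = 30 µM serotonin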
TLR4 MyD88 comp = inhibitors of TLR4-MyD88 association in cells, primary screen, cell-based, HeLa CL3-4, BLA complementation, FRET ratio. HeLa CL3-4 TLR4/MyD88 BLA complementation. 200,000 tested, 0.18% active. inhibition, % at 8.4 µM. AID 861, 2007. Toll-like receptor 4 (Homo sapiens) + Myeloid differentiation primary response protein …; in the data active = inhibition above about 25%;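 also: 0% = vehicle and 100% = reference inhibitor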
ANO1 block = TMEM16A chloride channel inhibitors, primary screen, cell-based, HTS | HEK293 TMEM16A/YFP iodide influx fluorescence, ionomycin | AID 588511, 2011 | Anoctamin-1 (Mus musculus), Q8BHY3 | 310,000 tested, 1.2% active | normalized B-score (activity score, 25-100; higher = stronger inhibition) at 10 µM;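 active = ratio plate-corrected score three or more library SD toward inhibition, starting fluorescence score within five deviations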;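 also: score derived from kinetic fluorescence span divided by baseline fluorescence per well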
Target sequence (Q8BHY3 whole entry, looked up): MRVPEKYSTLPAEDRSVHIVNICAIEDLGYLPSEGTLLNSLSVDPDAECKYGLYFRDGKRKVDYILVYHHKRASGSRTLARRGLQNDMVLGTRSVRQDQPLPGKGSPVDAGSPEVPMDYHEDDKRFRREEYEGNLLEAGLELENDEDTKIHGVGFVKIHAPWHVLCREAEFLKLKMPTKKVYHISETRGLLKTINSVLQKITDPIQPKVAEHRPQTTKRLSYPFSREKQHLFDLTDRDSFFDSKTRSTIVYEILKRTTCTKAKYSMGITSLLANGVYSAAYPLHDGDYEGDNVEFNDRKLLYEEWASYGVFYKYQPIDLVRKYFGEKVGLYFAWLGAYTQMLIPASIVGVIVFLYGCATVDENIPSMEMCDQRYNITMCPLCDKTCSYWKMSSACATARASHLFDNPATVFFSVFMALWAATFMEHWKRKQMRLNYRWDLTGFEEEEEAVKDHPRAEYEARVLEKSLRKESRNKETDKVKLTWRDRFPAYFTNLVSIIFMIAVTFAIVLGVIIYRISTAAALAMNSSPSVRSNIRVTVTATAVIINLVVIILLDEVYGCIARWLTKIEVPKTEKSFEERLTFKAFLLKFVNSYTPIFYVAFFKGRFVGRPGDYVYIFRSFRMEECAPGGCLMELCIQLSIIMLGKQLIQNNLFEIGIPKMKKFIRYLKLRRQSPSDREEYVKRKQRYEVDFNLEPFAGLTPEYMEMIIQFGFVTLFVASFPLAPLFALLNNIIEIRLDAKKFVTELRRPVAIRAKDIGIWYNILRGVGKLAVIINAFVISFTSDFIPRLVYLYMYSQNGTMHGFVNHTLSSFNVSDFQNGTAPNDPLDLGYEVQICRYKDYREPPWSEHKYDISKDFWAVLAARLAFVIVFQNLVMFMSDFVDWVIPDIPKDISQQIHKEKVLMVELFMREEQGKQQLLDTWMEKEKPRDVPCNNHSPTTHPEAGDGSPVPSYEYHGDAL
TLR9-MyD88 inh = inhibitors of TLR9-MyD88 association in cells, primary screen, cell-based, CHO, BLA complementation, fluorescence; inhibition, % at 4.98 µM; 340,000 tested, 0.21% active; Toll-like receptor 9 (Homo sapiens) + Myeloid differentiation primary response protein …; CCF4 FRET ratio;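 active = inhibition above the mean over all tested compounds plus 3 SD, cut at about 21% in these data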;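 also: 0% = DMSO only wells and 100% = clavulanate BLA inhibitor control wells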
NOD2 RIPK2 PPI = NOD2-RIPK2 binding disruptors in cells, primary screen, fluorescence, CHO cells, BLA complementation; Receptor-interacting serine/threonine-protein kinase 2 (Homo sapiens), O43353; CCF4 ratio; inhibition, % at 4.98 µM; 360,000 tested, 0.38% active; in the data active = inhibition above about 21%;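 also: 0% = vehicle only and 100% = reference blocker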
TMEM16A act = TMEM16A chloride channel activators or potentiators, primary screen, cell-based, HTS; B-score at 10 µM; 340,000 tested, 0.3% active; Anoctamin-1 (Mus musculus), Q8BHY3; HEK293 TMEM16A/YFP-H148Q/I152L, iodide quench fluorescence; hits give low values; AID 623877, 2012;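 active = fluorescence-ratio B-score plate-corrected deviation score at least 3 library SD below zero, with starting fluorescence score within 5 deviations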;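 also: channel opened by trigger with iodide after compound preincubation; score built on the fluorescence ratio of max minus min over baseline; more negative score means more quench and so TMEM16A activation or potentiation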
NOD2 RIPK2 conf = NOD2-RIPK2 binding disruptors, retest, confirmation, fluorescence, CHO cells, BLA complementation, triplicate | AID 624370, 2012 | inhibition, % at 4.98 µM | 1,200 tested, 70% active | CCF4 FRET | shares compounds with NOD2 RIPK2 PPI;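 active = mean inhibition across replicates above a set limit taken from the earlier primary screen, cut at about 21% in these data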;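 also: 0% = DMSO-only wells and the high end = clavulanate BLA-blocked wells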
NOD2 BLA counter = hits BLA reporter in NOD2-RIPK2 inhibitor counterscreen; 1,200 tested, 57% active; shares compounds with NOD2 RIPK2 PPI; AID 624371; CHO BLA reporter, CCF4 FRET ratio; inhibition, % at 4.98 µM;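 active = mean inhibition above the low-control mean inhibition plus three low-control SD, cut at about 11% in these data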;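 also: 0% = DMSO only wells and 100% = clavulanate high control wells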
An asterisk follows results filed as active; i = inactive; x = no result given. Sampled rows, rich in hits. Any-hit rate of the full collection: about 2.4%.

SMILES	m5-HT2A agonist	TLR4 MyD88 comp	ANO1 block	TLR9-MyD88 inh	NOD2 RIPK2 PPI	TMEM16A act	NOD2 RIPK2 conf	NOD2 BLA counter
COc1ccccc1C(CC(=O)Nc1ccc(Cl)cc1)c1ccc(OC(C)C)cc1 (configuration not stated)	0	3	i	-4	-11	i	x	x
Cc1cccc(S(=O)(=O)NCCc2cn3ccccc3n2)c1	2	-2	i	5	-6	i	x	x
COc1ccccc1-c1cc(C(F)(F)F)nc(S(C)(=O)=O)n1	4	20	i	26*	25*	i	41*	7
Cc1c(C(=O)OCC(=O)c2ccc3c(c2)OCCO3)oc2ccccc12	-2	0	i	0	26*	x	-3	-3
O=c1c(CN2CCN(c3ccccn3)CC2)coc2ccccc12	0	-5	i	-2	4	i	x	x
O=C(Nc1ccc2nc3n(c(=O)c2c1)CCCCC3)c1c(F)ccc([N+](=O)[O-])c1F	4	x	i	11	23*	i	23*	-2
Cc1ccc(OCCNC(=O)CNC(=O)c2ccc(C)cc2)cc1	-1	x	i	-6	-5	i	x	x
COc1ccc(COC(=O)c2nc3nc(C)cc(C)n3n2)cc1F	2	4	i	-12	-4	i	x	x
O=C(NCc1cccnc1)/C(=C\c1ccc(-c2ccc(Br)cc2)o1)S(=O)(=O)c1ccccc1	-6	9	i	-6	33*	i	30*	-1
O=C(/C=C/c1cc(Br)ccc1O)c1ccco1	-5	x	i	3	21*	i	13	-6
O=[N+]([O-])c1ccc(N/N=C/c2ccccc2)c(F)c1	-2	17	i	17	24*	i	27*	30*
Cn1ncc(Cl)c1C(=O)Nc1nnc(C2CC2)s1	-1	x	i	1	-10	i	x	x
O=C(Nc1cc(Cl)ccc1-n1cncn1)c1ccc(Br)o1	-1	x	i	7	-1	i	x	x
C=CCOc1cccc(C(=O)/C=C2/C(=O)Nc3ccccc32)c1	-1	x	i	9	41*	i	39*	4
C/C(=N\NC(=S)NC1CCCCC1)c1cccc(Br)c1	-1	2	i	-4	32*	i	-2	-3
Cc1ccc(-c2cc(C(F)F)nc(S(C)(=O)=O)n2)cc1	-1	4	i	15	23*	i	18	-2
CCOc1cccc(-c2c(C(=O)N/N=C/c3ccoc3)nnn2-c2nonc2N)c1	1	x	i	0	-2	i	x	x
Cc1ccccc1CN(C)CCS(=O)(=O)c1cc(Cl)ccc1Cl	-6	x	i	-8	28*	i	-2	-4
O=C(O)CCNS(=O)(=O)c1ccccc1C(F)(F)F	-3	-2	i	6	1	i	x	x
CC(OCC(O)CNCC1COc2ccccc2O1)c1ccc(Cl)cc1 (configuration not stated)	-2	7	i	-7	1	i	x	x
